# Laboratory results published in PubChem BioAssay (NCI).
# The panel holds about 83,000 compounds, 20% with a hit somewhere; the sample as a whole holds those more often.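 Treatment: one concentration, 48 hours, 96-well format. Scoring: percent growth, with anything below 10 considered active.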 A number with no mark means an inactive call. Active and inactive are the calls of the source.
# Experiments:
# Test in all cases: NCI-60 one-dose screen, 48 h (100 = growth as untreated, 0 = no growth, -100 = all killed)
# Settings in all cases: 10 µM unless noted
# [1] = system: SK-MEL-2 melanoma
# [2] = system: EKVX NSCLC
# [3] = system: SN12C renal
# [4] = system: UO-31 renal
# [5] = system: TK-10 renal
# [6] = system: ACHN renal
# [7] = system: CAKI-1 renal
# [8] = system: A498 renal
# [9] = system: CCRF-CEM leukemia
# [10] = system: MOLT-4 leukemia
SMILES,growth [1],growth [2],growth [3],growth [4],growth [5],growth [6],growth [7],growth [8],growth [9],growth [10]
O=C(Cn1nncc1CN1C(=O)CSC1=O)Nc1ccc(F)cc1,101%,92.6%,98.3%,87.6%,97.9%,97.9%,96.4%,76.4%,97.4%,105%
Fc1ccc2c(CN3CCO[C@H](COc4cccc(Cl)c4)C3)c[nH]c2c1,71.1%,74.3%,49.1%,51.4%,22.1%,46.8%,65.3%,53.9%,38.5%,25.9%
Cc1cc(C#Cc2ccccc2)ccc1-n1c(/C=C/c2ccc(F)cc2)nc2ccccc2c1=O,71%,46.5%,73%,36.2%,94.4%,78.6%,55.2%,94.1%,74.3%,44.7%
Fc1cnccc1-c1nc2ccc3[nH]ncc3c2c2c1CCCC2,-1.94% (active),35.6%,25.6%,11.6%,13.7%,7.42% (active),-4.24% (active),0.691% (active),16.1%,21.2%
Nc1nc2ccc([C@@H]3Nc4ccc5[nH]ncc5c4[C@H]4[C@H]5CCC(C5)[C@H]43)cc2s1,-1.54% (active),16.2%,11.4%,30.4%,46.3%,29.7%,29.8%,-2.86% (active),21.2%,7.02% (active)
CCN(CC)CCNc1c(C)cc(CO)c(Cl)c1C,112%,110%,97.7%,111%,106%,106%,104%,89%,101%,93%
COc1ccc(NC(=O)c2ccc(C(F)(F)F)nc2Nc2ccc(Cl)cc2C)cc1Cl,31.9%,11.3%,24%,9.94% (active),60%,14.5%,19.9%,11.5%,11%,8.09% (active)
Cc1cc(-c2nnc(/C=C/c3ccc4c(c3)OCO4)o2)n[nH]1,30.1%,90.6%,85.5%,70.1%,81.8%,95.7%,59.8%,73.2%,58.1%,69.7%
Fc1[nH]nc2ccc([C@@H]3Nc4ccc5[nH]ncc5c4[C@H]4C5CCC(C5)[C@@H]34)cc12 (stereo not given in full),33.1%,36.1%,46.1%,51.3%,42.4%,43.7%,32.6%,-12.4% (active),18%,21.2%
Clc1cn2cc(-c3ccc(Cl)c(Cl)c3Cl)nc2s1,101%,110%,101%,79.2%,165%,101%,88.1%,110%,107%,85.5%
CCN(C)CCCOc1ccc(/C(=C(\C)Cc2cccc(OC)c2)c2ccc(OC(C)=O)cc2)cc1,103%,92.5%,95%,92%,95%,104%,94.9%,94.3%,96.6%,103%
COc1ccc(/C(=C\c2cc(OC)c(OC)c(OC)c2)C(=O)Nc2nc3ccc(Cl)cc3s2)cc1,94.8%,80.5%,96.9%,76.4%,92.4%,103%,83.2%,97.4%,85%,64.4%
CSC(=S)N/N=C(\C)c1ccccn1,21.7%,4.31% (active),24.2%,-0.858% (active),41.7%,14.8%,-9.67% (active),-3.97% (active),7.65% (active),0.153% (active)
O=C1Nc2ccccc2/C1=C/c1c[nH]c2ccccc12,99.8%,15.7%,64.5%,29.3%,110%,66.7%,42.8%,91.6%,58.9%,65.6%
FC1(F)CCN(Cc2c[nH]c3cc(Cl)ccc23)C[C@H]1CCc1ccccc1,76.6%,63%,54.3%,42%,61.6%,62.5%,62.1%,82%,45.9%,26.7%
O=C(/C=C/c1cc([N+](=O)[O-])ccc1Cl)c1ccccc1,107%,84.6%,80.8%,70.8%,112%,91.2%,73.2%,86%,68.7%,78%
F,-27.7% [6.87 mM] (active),-14.8% [6.87 mM] (active),27% [6.87 mM],12% [6.87 mM],4.45% [6.87 mM] (active),23.6% [6.87 mM],28.9% [6.87 mM],-28.8% [6.87 mM] (active),29.9% [6.87 mM],23.5% [6.87 mM]
COc1ccc(NC(=O)/C=C/c2ccc(Cl)c(Cl)c2)cn1,101%,83.7%,88.9%,74.1%,78.3%,93.4%,59.3%,65.6%,32.9%,44.4%
CN1CCN(Cc2ccc(NC(=O)c3cncc(C#Cc4ncc5ccccn45)c3)cc2C(F)(F)F)CC1,-8.17% (active),43.9%,24%,5.98% (active),53.4%,13.1%,1.78% (active),11.4%,8.69% (active),17.8%
CC(C)c1ccc(Cn2ccc3c4c(N)nc(NC5CC5)nc4ccc32)cc1,-82.6% (active),-84.2% (active),-91.5% (active),-99% (active),-97.2% (active),-98.9% (active),-98.6% (active),-82.3% (active),-16.3% (active),-42.8% (active)
C#CC[C@@H]1C[C@]2(C)[C@H]3CC=C4[C@H]5[C@@H](C)[C@H](C)CC[C@]5(C(=O)NCCCN5CCN(CCCN)CC5)CC[C@@]4(C)[C@]3(C)CC[C@H]2C(C)(C)[C@H]1OC(C)=O,-57.3% (active),-83.4% (active),-43.8% (active),-84.2% (active),-32.8% (active),-74.9% (active),-68% (active),111%,-29.4% (active),-38.1% (active)
COc1cc(C2=NOC(c3cc(OC)c(OC)c(OC)c3)C2)ccc1OCCCCOc1cc2c(cc1OC)C(=O)N1CCC[C@H]1C=N2 (stereo not given in full),1.46% (active),-39.6% (active),6.18% (active),7.06% (active),-22.4% (active),5.06% (active),5.08% (active),-58.7% (active),-37.5% (active),2.1% (active)
CC[C@H](Nc1nc(N)nc(N)c1Cl)c1nc2cccc(NCc3ccc(C(=O)NO)cc3)c2c(=O)n1-c1ccccc1,71.5%,42%,10%,20.6%,-1.39% (active),3.82% (active),39.6%,-12.7% (active),7.44% (active),0.294% (active)
COc1ccc2[nH]c(O)c(/C=c3/ccc4c(c3)N=C(c3ccc(C(F)(F)F)cc3)N=4)c2c1,104%,82.4%,79.9%,91.3%,131%,78%,55.6%,71.7%,23.2%,48%
NCCCOc1cc2ccccc2cc1C(=O)NCCCOc1cc2ccccc2cc1C(=O)Nc1ccc(Cl)cc1O,-73.8% (active),-45.6% (active),-78.5% (active),-95.4% (active),-95.5% (active),-95.9% (active),-89.9% (active),-38.7% (active),-16.3% (active),-20.6% (active)
N[C@@H](CO)C(=O)O,116%,84.3%,101%,83.4%,125%,107%,91.2%,85.3%,94.8%,101%
C/C(CC(=O)NNc1ccc([N+](=O)[O-])cc1)=N\Nc1ccc([N+](=O)[O-])cc1,111%,54.1%,68.9%,40%,93.4%,47.5%,31.3%,81%,48.6%,29.2%
COc1ccc2[nH]c(C(=O)OCc3ccc4cccc(O)c4n3)cc2c1,-20.3% (active),-78% (active),-74.8% (active),-100% (active),-89.2% (active),-98.4% (active),-97.6% (active),36.5%,4.41% (active),-11.5% (active)
